Drawing on PubChem BioAssay AID1273 (Columbia University Molecular Screening Center, 2008), this text covers inhibition and normalized cell count for 27 compounds.

Molecules are shown by their SMILES. Hit rate of the full screen: of about 130,000 compounds, about 1,200 (0.92%) were called active. The sample holds actives, similar compounds and a random draw of the others, so the mix is not that of the screen.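 How the source made its calls: active means inhibition above the mean plus 3 SD, with well images judged a real hit on visual review (cut at about 60% in these data, passing the limit was not always enough); inconclusive means inhibition over the cutoff but images rejected on review; inactive means inhibition not above the cutoff.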

A short description of the test: inhibitors of insulin promoter-driven GFP, primary screen, imaging, TRM-6 cells (human fetal islet line), eGFP reporter, cell count (AID 1273;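 on normalized cell count: cells exposed to compound for 48 h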). To be noted: at 2 µM, reporter expression induced with tamoxifen; inhibition: stronger effect = higher value; normalized cell count: measured here: cell count, toxicity.
In the case of `O=C(CN1CCSCC1)N/N=C/c1ccc(Cl)cc1`, the inhibition (commonly the change of the read-out against control, counted positive when it falls) was 35.3% (inactive) and the normalized cell count was 92.4%.
The corresponding values for `COc1cccc2cc(S(=O)(=O)c3ccc(C)cc3)/c(=N/NS(=O)(=O)c3ccc(C)cc3)oc12` are 27.3% (inactive) and 139%.
Turning to `CN(CC(=O)NCCc1ccccn1)S(=O)(=O)c1ccc(Cl)cc1`, the inhibition is -33.3% (inactive) and the normalized cell count was found to be 83.8%.
Consider `Cc1ccc(S(=O)(=O)NC(=O)COc2ccccc2C)cc1`, for which the inhibition was 81.2% (active) and the normalized cell count turned out to be 150%.
Regarding `CCSC1=NCCN1S(=O)(=O)c1ccc(F)cc1`, the inhibition was 7.69% (inactive) and the normalized cell count was 130%.
In the case of `COc1ccc(OC)c(NC(=O)CCN2CCC(C)CC2)c1`, the inhibition was 34.2% (inactive) and the normalized cell count was determined as 86.9%.
The corresponding values for `O=C(O)Cc1ccc(NCc2ccccc2Cl)cc1` are 0% (inactive) and 111%.
The corresponding values for `Cc1ccc(Cl)c(NC(=O)CN2CCN(C=O)CC2)c1` are -71.4% (inactive) and 117%.
The corresponding values for `NC(=O)c1ccc(CN2CCC(Cc3ccccc3)CC2)cc1` are -347% (inactive) and 40.1%.
Take `COc1cc(NC(=O)c2cccs2)ccc1NC(=O)c1ccccc1Cl`: the inhibition is 20% (inactive) and the normalized cell count was determined as 118%.
The corresponding values for `Cc1ccccc1NC(=O)Cn1c(=O)n(CC2CCCO2)c(=O)c2ccccc21` (centres undefined) are 13.3% (inactive) and 106%.
Consider `CCOc1ccc(CCNC(=O)CSc2cc(=O)n(C)c3ccc(Cl)cc23)cc1OCC`, for which the inhibition was -11.8% (inactive) and the normalized cell count is 144%.
`Cc1onc(C(=O)NN)c1C(=O)N1CCN(C(c2ccccc2)c2ccccc2)CC1`: the inhibition is 81.8% (active) and the normalized cell count amounted to 29.3%.
On to `CCSc1ccccc1C(=O)Nc1ccc2c(c1)OCO2`, for which the inhibition was -63.2% (inactive) and the normalized cell count was 84.3%.
In the case of `CCOC(=O)c1cc2ccccc2nc1C`, the inhibition is 57.1% (inactive) and the normalized cell count came out at 47.1%.
The corresponding values for `CCC(=O)c1cc2c(cc1NC(=O)c1cccs1)OCCO2` are 80% (active) and 106%.
The corresponding values for `Nc1ccc(-c2nnc(-c3ccc(-c4ccccc4)cc3)o2)cc1` are 46.7% (inactive) and 46.6%.
On to `O=C(C1CCCO1)N1CCN(C(=S)NC2CC2)CC1` (centres undefined), for which the inhibition was -29.4% (inactive) and the normalized cell count was 80.6%.
The like results for `COCC(=O)Nc1cc(C(=O)OC)cc(C(=O)OC)c1` were, in that order, 12.8% (inactive) and 127%.
As for `S=C(Nc1ccc2c(c1)OCO2)N1CCCC1`, the inhibition was -79% (inactive) and the normalized cell count was 73.4%.
Consider `Cn1cc([N+](=O)[O-])c(C(=O)Nc2cnn(Cc3ccc(F)cc3)c2)n1`, for which the inhibition was 69.2% (active) and the normalized cell count came out at 112%.
Regarding `CCOC(=O)Cc1ncccc1C(=O)Nc1ccc(OC(F)(F)F)cc1`, the inhibition was 0% (inactive) and the normalized cell count was found to be 62.2%.
The like results for `C#CCOCCOCCOCCNc1nc(N2CCN(C(=O)[C@H](C(C)C)n3cc(CCO)nn3)CC2)nc(N2CCN(C(=O)[C@H](C(C)C)n3cc(CCO)nn3)CC2)n1` were, in that order, 50% (inactive) and 117%.
For the compound `Cc1ccc(CNC(=O)CCNS(=O)(=O)c2ccc(Br)s2)cc1`, the inhibition is 37.5% (inactive) and the normalized cell count was 94.3%.
With `CCSc1sc(CC)cc1C=O`, the inhibition is 57.1% (inactive) and the normalized cell count was 96.8%.
As for `C=CCNC(=O)/C(=C\c1cccc([N+](=O)[O-])c1)NC(=O)c1ccccc1`, the inhibition is -26.7% (inactive) and the normalized cell count is 102%.
The corresponding values for `COCCNC(=O)COc1ccccc1C` are 20.8% (inactive) and 112%.
